Test results as given in PubChem BioAssay (NCI).
The panel holds about 83,000 compounds, 20% with a hit somewhere; the sample as a whole holds those more often.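 48-hour exposure, single concentration, 96-well plates; percent growth endpoint where 0 means no net growth. Active: below 10.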 Active and inactive are the calls of the source.

How the values were obtained:
Assay in all cases: NCI-60 one-dose screen, 48 h (100 = growth as untreated, 0 = no growth, -100 = all killed)
Conditions in all cases: 10 µM unless noted
SR leukemia = test system: SR leukemia
RPMI-8226 leukemia = test system: RPMI-8226 leukemia
OVCAR-8 ovarian = test system: OVCAR-8 ovarian
OVCAR-5 ovarian = test system: OVCAR-5 ovarian
OVCAR-4 ovarian = test system: OVCAR-4 ovarian
SK-OV-3 ovarian = test system: SK-OV-3 ovarian
OVCAR-3 ovarian = test system: OVCAR-3 ovarian
HS 578T breast = test system: HS 578T breast
NCI/ADR-RES ovarian = test system: NCI/ADR-RES ovarian
T-47D breast = test system: T-47D breast
BT-549 breast = test system: BT-549 breast
MDA-MB-435 melanoma = test system: MDA-MB-435 melanoma
SW-620 colon = test system: SW-620 colon
MCF7 breast = test system: MCF7 breast
HCT-116 colon = test system: HCT-116 colon
HCC-2998 colon = test system: HCC-2998 colon
KM12 colon = test system: KM12 colon
IGROV1 ovarian = test system: IGROV1 ovarian

Measured: growth

Cc1ccc(NC(=O)c2sc3nc4c(cc3c2N)C(=O)CCC4)cc1
inactive: SR leukemia 63.1% | RPMI-8226 leukemia 93.4% | OVCAR-8 ovarian 98.3% | OVCAR-5 ovarian 78.6% | OVCAR-4 ovarian 106% | SK-OV-3 ovarian 37.5% | OVCAR-3 ovarian 133% | HS 578T breast 107% | NCI/ADR-RES ovarian 98.2% | T-47D breast 94.7% | BT-549 breast 86.4% | MDA-MB-435 melanoma 14.6% | SW-620 colon 67% | MCF7 breast 67.7% | HCT-116 colon 91.7% | HCC-2998 colon 80.2% | KM12 colon 56.7%

Cn1cc(NC(=O)Nc2cc(C(=O)O)n(C)c2)cc1C(=O)O
inactive: SR leukemia 86.8% | RPMI-8226 leukemia 125% | OVCAR-8 ovarian 94.4% | OVCAR-5 ovarian 107% | OVCAR-4 ovarian 99.8% | SK-OV-3 ovarian 112% | OVCAR-3 ovarian 102% | HS 578T breast 108% | NCI/ADR-RES ovarian 105% | T-47D breast 107% | BT-549 breast 125% | MDA-MB-435 melanoma 115% | SW-620 colon 96.3% | MCF7 breast 116% | HCT-116 colon 102% | HCC-2998 colon 107% | KM12 colon 98.6%

Cc1ccc(-c2csc(N)n2)cc1
inactive: SR leukemia 86.3% | RPMI-8226 leukemia 89.2% | OVCAR-8 ovarian 101% | OVCAR-5 ovarian 94% | OVCAR-4 ovarian 94% | SK-OV-3 ovarian 108% | OVCAR-3 ovarian 114% | HS 578T breast 115% | NCI/ADR-RES ovarian 104% | T-47D breast 92.9% | BT-549 breast 93% | MDA-MB-435 melanoma 106% | SW-620 colon 105% | MCF7 breast 106% | HCT-116 colon 99.9% | HCC-2998 colon 98.7% | KM12 colon 106%

Nc1ccc(Oc2c(F)c(F)c(Oc3ccc(N)cc3)c(F)c2F)cc1
inactive: SR leukemia 96.3% | RPMI-8226 leukemia 82.9% | OVCAR-8 ovarian 101% | OVCAR-5 ovarian 83.4% | OVCAR-4 ovarian 83.8% | SK-OV-3 ovarian 105% | OVCAR-3 ovarian 101% | HS 578T breast 95.4% | NCI/ADR-RES ovarian 94% | T-47D breast 91.8% | BT-549 breast 108% | MDA-MB-435 melanoma 104% | SW-620 colon 102% | MCF7 breast 129% | HCT-116 colon 81.5% | HCC-2998 colon 73.1%

COc1ccc(C(=O)COc2cccc(/C=C3\CSc4ccc(Cl)cc4C3=O)c2)cc1
active: RPMI-8226 leukemia -13.7% | SW-620 colon -65.9% | MCF7 breast -11.8%
inactive: SR leukemia 20% | OVCAR-8 ovarian 78.4% | OVCAR-5 ovarian 93.5% | OVCAR-4 ovarian 64.6% | SK-OV-3 ovarian 94.6% | OVCAR-3 ovarian 88% | HS 578T breast 91% | NCI/ADR-RES ovarian 84.3% | T-47D breast 70.4% | BT-549 breast 42.5% | MDA-MB-435 melanoma 93.2% | HCT-116 colon 53.9% | HCC-2998 colon 95.2%

O=C(COc1ccc(/C=C2\Oc3ccc4ccccc4c3C2=O)cc1)c1ccc([N+](=O)[O-])cc1
inactive: SR leukemia 29% | RPMI-8226 leukemia 61.9% | OVCAR-8 ovarian 91.1% | OVCAR-5 ovarian 103% | OVCAR-4 ovarian 102% | SK-OV-3 ovarian 103% | OVCAR-3 ovarian 158% | HS 578T breast 105% | NCI/ADR-RES ovarian 101% | T-47D breast 73.1% | MDA-MB-435 melanoma 104% | SW-620 colon 98.5% | MCF7 breast 15.6% | HCT-116 colon 74.1% | HCC-2998 colon 95.5% | KM12 colon 93.5%
active: BT-549 breast 9.91%

O=C(COc1cccc(/C=C2\Oc3ccc4ccccc4c3C2=O)c1)c1ccc([N+](=O)[O-])cc1
inactive: RPMI-8226 leukemia 79.9% | OVCAR-8 ovarian 97.6% | OVCAR-5 ovarian 100% | OVCAR-4 ovarian 81.8% | SK-OV-3 ovarian 88.9% | OVCAR-3 ovarian 103% | HS 578T breast 93.1% | NCI/ADR-RES ovarian 102% | T-47D breast 64% | MDA-MB-435 melanoma 90.8% | SW-620 colon 80% | MCF7 breast 49.3% | HCT-116 colon 58.5% | HCC-2998 colon 108% | KM12 colon 88.3%
active: SR leukemia 3.73% | BT-549 breast -81.9%

O=C(O)c1ccc(CNS(=O)(=O)c2ccc3ccccc3c2)cc1
inactive: SR leukemia 33.4% | RPMI-8226 leukemia 112% | OVCAR-8 ovarian 67.7% | OVCAR-5 ovarian 115% | OVCAR-4 ovarian 98.3% | SK-OV-3 ovarian 109% | OVCAR-3 ovarian 94.9% | HS 578T breast 81% | NCI/ADR-RES ovarian 128% | T-47D breast 100% | BT-549 breast 104% | MDA-MB-435 melanoma 110% | SW-620 colon 99.8% | MCF7 breast 107% | HCT-116 colon 109% | HCC-2998 colon 271% | KM12 colon 101%

Cc1ccc2c(c1)C(=O)/C(=C\Nc1ccc(C(N)=O)cc1)C(O)O2 (stereo not given)
inactive: SR leukemia 97.1% | RPMI-8226 leukemia 46.5% | OVCAR-8 ovarian 97.1% | OVCAR-5 ovarian 110% | OVCAR-4 ovarian 101% | SK-OV-3 ovarian 107% | OVCAR-3 ovarian 84.6% | HS 578T breast 97.4% | NCI/ADR-RES ovarian 110% | T-47D breast 73.9% | BT-549 breast 82.4% | MDA-MB-435 melanoma 98.4% | SW-620 colon 93.2% | MCF7 breast 96.6% | HCT-116 colon 93.5% | HCC-2998 colon 134% | KM12 colon 88.2%

O=C(COc1ccc(/C=C2\Oc3ccc4ccccc4c3C2=O)cc1)c1ccc(Cl)cc1
inactive: SR leukemia 26.8% | RPMI-8226 leukemia 62.1% | OVCAR-8 ovarian 100% | OVCAR-5 ovarian 113% | OVCAR-4 ovarian 94.6% | SK-OV-3 ovarian 104% | OVCAR-3 ovarian 127% | HS 578T breast 91.7% | NCI/ADR-RES ovarian 107% | T-47D breast 79.4% | BT-549 breast 24.7% | MDA-MB-435 melanoma 101% | SW-620 colon 103% | MCF7 breast 58.5% | HCT-116 colon 96.7% | HCC-2998 colon 134% | KM12 colon 99.5%

Cc1ccc(/C=C/C(=O)c2ccc(F)cc2)s1
inactive: SR leukemia 10.3% | RPMI-8226 leukemia 18.6% | OVCAR-8 ovarian 43.6% | OVCAR-5 ovarian 85.7% | OVCAR-4 ovarian 81.2% | SK-OV-3 ovarian 96.5% | OVCAR-3 ovarian 87% | HS 578T breast 102% | NCI/ADR-RES ovarian 61.7% | T-47D breast 62.9% | BT-549 breast 76.7% | MDA-MB-435 melanoma 52.1% | SW-620 colon 30.4% | MCF7 breast 35.9% | HCT-116 colon 25.8% | HCC-2998 colon 88% | KM12 colon 67.3%

CSc1nc(-c2ccc(O)cc2O)c2c(=O)[nH]c(Nc3ccc(S(=O)(=O)Nc4nc(C)cc(C)n4)cc3)nc2n1
inactive: SR leukemia 63.3% | RPMI-8226 leukemia 99.2% | OVCAR-8 ovarian 107% | OVCAR-5 ovarian 90% | OVCAR-4 ovarian 108% | SK-OV-3 ovarian 105% | OVCAR-3 ovarian 98.1% | HS 578T breast 119% | NCI/ADR-RES ovarian 97.5% | T-47D breast 91.5% | BT-549 breast 87.1% | MDA-MB-435 melanoma 196% | SW-620 colon 108% | MCF7 breast 113% | HCT-116 colon 101% | HCC-2998 colon 93.4% | KM12 colon 102%

COc1cnc2c(c1)C(=O)c1c-2n(CCCn2ccnc2)c(=O)c2cc(F)ccc12
active: SR leukemia -25% | RPMI-8226 leukemia -28.2% | OVCAR-8 ovarian 5.92% | OVCAR-5 ovarian -30.4% | OVCAR-4 ovarian -0.273% | SK-OV-3 ovarian -22.5% | IGROV1 ovarian 4.03% | OVCAR-3 ovarian -35.5% | T-47D breast -9.74% | BT-549 breast -11.2% | MDA-MB-435 melanoma -60.3% | SW-620 colon -45.2% | MCF7 breast 0.795% | HCT-116 colon -49.9% | HCC-2998 colon 4.65% | KM12 colon 0.0466%

NC(=O)NS(=O)(=O)c1ccc(N2N=C(C(F)(F)F)CC2c2cc(C(F)(F)F)cc(C(F)(F)F)c2)cc1 (stereo not given)
active: RPMI-8226 leukemia 2.36%
inactive: SR leukemia 66.2% | OVCAR-8 ovarian 79.8% | OVCAR-5 ovarian 85.7% | OVCAR-4 ovarian 69.7% | SK-OV-3 ovarian 93% | OVCAR-3 ovarian 69.7% | HS 578T breast 66.5% | NCI/ADR-RES ovarian 77% | T-47D breast 72.4% | BT-549 breast 98% | MDA-MB-435 melanoma 40% | SW-620 colon 82.6% | MCF7 breast 49.7% | HCT-116 colon 55.9% | HCC-2998 colon 88.2% | KM12 colon 71%

Nc1nc(NC2CC2)c2ncn(C3C=CC(CO)C3)c2n1 (stereo not given)
inactive: SR leukemia 80.8% | RPMI-8226 leukemia 111% | OVCAR-8 ovarian 93.9% | OVCAR-5 ovarian 103% | OVCAR-4 ovarian 106% | SK-OV-3 ovarian 117% | OVCAR-3 ovarian 110% | HS 578T breast 104% | NCI/ADR-RES ovarian 104% | T-47D breast 110% | BT-549 breast 115% | MDA-MB-435 melanoma 105% | SW-620 colon 106% | MCF7 breast 107% | HCT-116 colon 109% | HCC-2998 colon 103% | KM12 colon 99.7%

CCC(C)C1NC(=O)C(CCNCS(=O)(=O)O)NC(=O)C(NC(=O)C(CCNCS(=O)(=O)O)NC(=O)C(NC(=O)C(CCNCS(=O)(=O)O)NC(=O)CCCCC(C)C)C(C)O)CCNC(=O)C(C(C)O)NC(=O)C(CCNCS(=O)(=O)O)NC(=O)C(CCNCS(=O)(=O)O)NC(=O)C(C(C)CC)NC1=O (stereo not given)
active: MDA-MB-435 melanoma -56.2%
inactive: SR leukemia 16.4% | RPMI-8226 leukemia 22.6% | OVCAR-8 ovarian 78.7% | OVCAR-5 ovarian 73.1% | OVCAR-4 ovarian 58.1% | SK-OV-3 ovarian 40.3% | IGROV1 ovarian 56.8% | NCI/ADR-RES ovarian 107% | T-47D breast 49.2% | BT-549 breast 66.3% | SW-620 colon 34.8% | MCF7 breast 18.7% | HCT-116 colon 31.7% | HCC-2998 colon 65.1%

NC(=O)c1cc(Br)cc(Br)c1NS(=O)(=O)c1ccccc1
inactive: SR leukemia 101% | RPMI-8226 leukemia 97.2% | OVCAR-8 ovarian 114% | OVCAR-5 ovarian 108% | OVCAR-4 ovarian 95.8% | SK-OV-3 ovarian 102% | IGROV1 ovarian 94.9% | OVCAR-3 ovarian 106% | T-47D breast 99.2% | BT-549 breast 103% | MDA-MB-435 melanoma 111% | SW-620 colon 101% | MCF7 breast 99% | HCT-116 colon 100% | HCC-2998 colon 106% | KM12 colon 106%

O=C(NCCCl)NCCN1c2nc3ccccc3cc2Sc2cc3ccccc3nc21
inactive: SR leukemia 35.9% | RPMI-8226 leukemia 42% | OVCAR-8 ovarian 56.2% | OVCAR-5 ovarian 82.2% | OVCAR-4 ovarian 49.5% | SK-OV-3 ovarian 77.1% | OVCAR-3 ovarian 142% | HS 578T breast 58% | NCI/ADR-RES ovarian 57.4% | T-47D breast 69% | BT-549 breast 40.3% | MDA-MB-435 melanoma 58.5% | SW-620 colon 41.3% | MCF7 breast 18.3% | HCT-116 colon 31.3% | HCC-2998 colon 35.1% | KM12 colon 71.9%
